Rows were chosen to be rich in hits. Some 9% of all compounds tested hit in one or more screens of this group.
Luc counter = Counterscreen for Luciferase (Kinase-Glo TM) Inhibition | Luciferin 4-monooxygenase (Photuris pensylvanica), Q27757 | Kinase-Glo luciferase, ATP luminescence, 8 min | Potency, µM (doses to about 38.3 µM), inactives show at the top dose activity change, negative = inhibition, actives largely listed as inhibitors | 200,000 tested, 0.28% active; active means well fitted curve in the direction sought with a large enough effect; inconclusive means small, poorly fitted or top-dose-only effect, or another doubt; inactive means no such curve, though single readings can be large; an effect the other way counts as inactive or inconclusive; further: nearly all actives have a fitted effect of over 60% in size
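Compound is pinned into ATP-containing buffer (10 uM ATP, imidazole pH 7.2, 7 mM MgCl2). Kinase-Glo luciferase reagent is then added. Light output is recorded following an 8-min room-temperature incubation.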
ALDH1A1 inh = qHTS Assay for Inhibitors of Aldehyde Dehydrogenase 1 (ALDH1A1); Aldehyde dehydrogenase 1A1 (Homo sapiens), P00352; Purified ALDH1A1, NADH fluorescence, propionaldehyde substrate; Potency, µM (series often up to 75.3 µM), for the others: at the top dose activity, negative = inhibition, most hits filed as inhibitors; AID 1030, 2008; 220,000 tested, 7.3% active;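 further: plate controls were no enzyme wells and a reference inhibitor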
Target sequence (P00352 whole entry, looked up): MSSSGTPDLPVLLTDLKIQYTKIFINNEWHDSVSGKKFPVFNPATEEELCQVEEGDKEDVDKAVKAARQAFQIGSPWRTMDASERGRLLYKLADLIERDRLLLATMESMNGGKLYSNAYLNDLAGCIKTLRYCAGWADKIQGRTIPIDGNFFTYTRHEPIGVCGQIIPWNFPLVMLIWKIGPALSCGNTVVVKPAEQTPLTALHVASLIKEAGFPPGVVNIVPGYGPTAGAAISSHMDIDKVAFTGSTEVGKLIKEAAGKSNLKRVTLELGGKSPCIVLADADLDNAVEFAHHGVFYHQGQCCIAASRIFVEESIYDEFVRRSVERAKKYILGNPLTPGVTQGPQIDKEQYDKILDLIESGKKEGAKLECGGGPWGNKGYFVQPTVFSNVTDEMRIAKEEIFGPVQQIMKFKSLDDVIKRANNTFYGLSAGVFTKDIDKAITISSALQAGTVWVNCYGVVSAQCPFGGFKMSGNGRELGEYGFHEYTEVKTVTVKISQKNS
Lamin A splicing = qHTS Assay for Modulators of Lamin A Splicing | HeLa LMNA splicing GFP/RFP minigene ratio, 48 h | Potency, µM (top dose mostly 46.1 µM), for the others: at the highest dose ratio change, negative = inhibition, hits mostly inhibitors | 200,000 tested, 0.01% active | AID 1487, 2009; active means well fitted inhibition curve with a large enough effect in the signal ratio, with a control signal flat, not every such curve was filed as active; inconclusive means small, poorly fitted or top-dose-only effect, or effect the other way, or a change in a side signal; the % refers to the signal ratio
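S3 HeLa cells stably expressing lamin A-EGFP splicing minigene plus DsRed2, 600 cells/well, 48 h compound exposure at 37C. Laser-scanning cytometry; analysed as GFP (500-530 nm)/RFP (575-640 nm) total intensity ratio; 0.5% DMSO vehicle.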
HPGD block = qHTS Assay for Inhibitors of HPGD (15-Hydroxyprostaglandin Dehydrogenase); 150,000 tested, 4.3% active; AID 894, 2007; purified HPGD, NADH fluorescence kinetic, PGE2 substrate; Potency, µM, without a hit: at the highest dose activity change, negative = inhibition, most hits filed as inhibitors; 15-hydroxyprostaglandin dehydrogenase [NAD(+)] (Homo sapiens), P15428
Target sequence (P15428 whole entry, looked up): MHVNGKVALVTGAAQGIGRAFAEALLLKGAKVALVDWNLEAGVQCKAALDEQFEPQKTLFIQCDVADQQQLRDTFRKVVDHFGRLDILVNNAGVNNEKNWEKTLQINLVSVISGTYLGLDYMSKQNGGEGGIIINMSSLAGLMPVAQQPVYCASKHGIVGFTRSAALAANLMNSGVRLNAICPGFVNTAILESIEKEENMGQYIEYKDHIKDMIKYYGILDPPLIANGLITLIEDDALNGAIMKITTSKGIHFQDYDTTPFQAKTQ
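20 nM HPGD preincubated 15 min at room temperature with compound in 50 mM Tris-HCl pH 8, 0.01% Tween 20. Started with 1 mM NAD+ and 30 uM prostaglandin E2; NADH fluorescence (360/450 nm) read 5 times over 30-s intervals, last minus first.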
IMPase Li cell = qHTS Assay for Identifying the Cell-Membrane Permeable IMPase Inhibitors: Potentiation with Lithium; CHO-M1 cells, IP1 TR-FRET (IP-One), carbachol + lithium; 210,000 tested, 0.35% active; AID 1457, 2008; Potency, µM (titrated, usually from 59.4 µM), for inactives: top-dose activity, negative = IMPase inhibition, actives largely listed as inhibitors; active means well fitted curve in the direction sought with a large enough effect; inconclusive means small, poorly fitted or top-dose-only effect, or another doubt; inactive means no such curve, though single readings can be large; an effect the other way counts as inactive or inconclusive;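 further: IP1 builds up when IMPase is blocked and the TR-FRET signal falls; plate controls were basal vehicle for no effect and high inhibitor control for full effect; nearly all actives have a fitted effect of over 50% in size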
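Steps: plate 2000 CHO-M1 cells per well and culture 16–30 h; add compound and lithium; incubate 30 min, 37C; add d2-IP1 tracer and Eu cryptate anti-IP1 antibody in lysis buffer; read after 10 min at room temperature.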
* marks the source's active call; other numbers are inactive results; [ ] = another dose, or the depositor's remark. Unless noted, the call rests on the fitted dose curve; in most records, active means well fitted inhibition curve with a large enough effect (not every such curve was filed as active); inconclusive means small, poorly fitted or top-dose-only effect, or another doubt; inactive means no such curve, though single readings can be large or run the other way. Unless noted, on the % scale 0 is the no-effect control and ±100 the full control effect; potency means the concentration at half of the fitted maximal effect.

Results for COc1ccccc1C(=O)Nc1ccc2nc(SCCOc3ccccc3C)sc2c1 ?
Lamin A splicing: 22%[46 µM]

Results for O=C(Cc1cccc([N+](=O)[O-])c1)NCc1nc2cccnc2n1Cc1ccc(F)cc1 ?
Lamin A splicing: 4%[46 µM]

Results for Cc1nc2oc(C(=O)c3ccc(Br)cc3)c(N)c2c2c1COC(C)(C)C2 ?
ALDH1A1 inh: inconclusive; Lamin A splicing: 0%

How did C/C(=N\NC(=O)c1ccc(CN(C)S(=O)(=O)c2ccc(C)cc2)cc1)c1ccc(OC(F)F)cc1 do in these assays?
ALDH1A1 inh: 25µM*; Lamin A splicing: inconclusive

What do the screens show for `COc1ccccc1-c1ccc2ncnc(NCc3cnc(C)cn3)c2c1`?
ALDH1A1 inh: -1%; Lamin A splicing: inconclusive; IMPase Li cell: 12%

What do the screens show for `CCOc1cc(/C=N/n2cnnc2)ccc1OS(=O)(=O)c1ccc(C)cc1`?
Luc counter: -1%; ALDH1A1 inh: 22µM*; Lamin A splicing: -2%[46 µM]; IMPase Li cell: 11%

What do the screens show for `CC(C)(C)OC(=O)N1CCC(c2c(C(=O)NCc3ccccc3)cnn2-c2cccc(F)c2)CC1`?
Lamin A splicing: -28%[46 µM]

How did COc1ccc(OC)c(Nc2ccc(C(=O)O)cc2[N+](=O)[O-])c1 do in these assays?
Luc counter: 1%; ALDH1A1 inh: 6%; Lamin A splicing: -8%; HPGD block: 16µM*; IMPase Li cell: 0%

What do the screens show for `COCCn1c(=O)c(-c2cc(F)cc(F)c2)nc2cnc(OC)nc21`?
Luc counter: 0%; ALDH1A1 inh: inconclusive; HPGD block: inconclusive; IMPase Li cell: 0%

What do the screens show for `CCCc1nnc(SCC(=O)N2CCCCC2)n1CCCOC`?
Luc counter: -1%; ALDH1A1 inh: 3%; Lamin A splicing: 10%; HPGD block: -11%; IMPase Li cell: 1%[38.3 µM]

Results for Cn1cc(C(=O)N/N=C/C(Br)=C\c2ccccc2)ccc1=O ?
Luc counter: -4%; ALDH1A1 inh: inconclusive; Lamin A splicing: inconclusive; HPGD block: -22%; IMPase Li cell: 5%[38.3 µM]

Results for CC(=O)Nc1cccc(Oc2ncnc3scc(-c4ccc(C)cc4)c23)c1 ?
Luc counter: 1%; ALDH1A1 inh: inconclusive; Lamin A splicing: inconclusive; HPGD block: 28µM*; IMPase Li cell: 19%

What do the screens show for `COC(=O)c1ccc(CSc2nnc(-c3ccncc3)n2Cc2ccccc2)o1`?
ALDH1A1 inh: 25µM*; Lamin A splicing: 0%

What do the screens show for `Cn1c(C(=O)N2CCCC(C(=O)NCCc3ccccc3)C2)cc2sccc21` (stereo not drawn)?
Luc counter: -2%; ALDH1A1 inh: 11µM*; Lamin A splicing: -5%; HPGD block: -17%; IMPase Li cell: 27%[38.3 µM]

How did COc1c(C=O)c(O)cc2c1C(=O)c1ccccc1C2=O do in these assays?
ALDH1A1 inh: 3.5µM*; IMPase Li cell: -14%

How did COc1ccc(C2C(C(=O)c3ccc(C)o3)=C(O)C(=O)N2c2cc(C)on2)cc1OC (stereo not drawn) do in these assays?
Luc counter: -3%; ALDH1A1 inh: -1%; Lamin A splicing: 4%; HPGD block: -18%; IMPase Li cell: 10µM*

Results for COc1ccccc1N1CCN(c2ccc(-c3ccccc3)nn2)CC1 ?
Luc counter: 8.9µM*; ALDH1A1 inh: inconclusive; Lamin A splicing: 3%; HPGD block: -16%; IMPase Li cell: 15%[38.3 µM]

Results for Cc1ccc(-c2nc(-c3ccc(Cl)cc3)sc2CC(=O)O)c(C)c1 ?
Luc counter: 0%; ALDH1A1 inh: inconclusive; Lamin A splicing: inconclusive; IMPase Li cell: -12%

Results for CCOc1ccc(NS(=O)(=O)CC23CCC(CC2=O)C3(C)C)cc1 (stereo not drawn) ?
Luc counter: -4%; ALDH1A1 inh: 5%; Lamin A splicing: -8%; HPGD block: -5%; IMPase Li cell: 21%[38.3 µM]

Results for Cc1ccc(S(=O)(=O)C2(C(=O)N3CCCC(C)C3)CC2)cc1 (stereo not drawn) ?
Luc counter: -2%; ALDH1A1 inh: 1%; Lamin A splicing: 13%; HPGD block: 25µM*; IMPase Li cell: -7%[38.3 µM]

What do the screens show for `CN(C1CCCCC1)S(=O)(=O)c1ccc(NC(=S)NC(=O)c2cccs2)cc1`?
Luc counter: -1%; ALDH1A1 inh: 22µM*; Lamin A splicing: inconclusive; HPGD block: -13%; IMPase Li cell: 15%[38.3 µM]

What do the screens show for `O=c1c2ccccc2nc2c3ccccc3c(NCCO)nn12`?
Luc counter: 4%; ALDH1A1 inh: inconclusive; IMPase Li cell: -7%

Results for O=C(/C=C/c1ccc(OC(F)F)cc1)OCC(=O)N1CCN(C(=O)c2ccco2)CC1 ?
Luc counter: 2%; ALDH1A1 inh: 18µM*; Lamin A splicing: -8%; HPGD block: -6%; IMPase Li cell: 8%

How did O=C(CSc1ccc(C(F)(F)F)cc1[N+](=O)[O-])Nc1ccc2ccccc2c1 do in these assays?
Luc counter: 3%; ALDH1A1 inh: 5.6µM*; Lamin A splicing: 5%; HPGD block: -7%; IMPase Li cell: -5%

How did O=C(NC(NC(=S)Nc1c(Cl)cccc1Cl)C(Cl)(Cl)Cl)c1cccc([N+](=O)[O-])c1 (stereo not drawn) do in these assays?
Luc counter: -1%; ALDH1A1 inh: 18µM*; Lamin A splicing: inconclusive; HPGD block: -7%; IMPase Li cell: 13%

What do the screens show for `N/C(=N\OC(=O)/C=C/c1ccccc1)c1ccncc1`?
Luc counter: -3%; ALDH1A1 inh: 3%; IMPase Li cell: 0%

What do the screens show for `O=C(O)[C@@H]1CCCN1Cc1cc2ccccc2c2ccccc12`?
Luc counter: 0%[7.66 µM]; ALDH1A1 inh: -5%[13.5 µM]; HPGD block: -9%; IMPase Li cell: -6%

Results for Cc1cc(C(=O)CSc2nnc(-c3ccco3)o2)c(C)n1-c1ccc2c(c1)OCCO2 ?
Luc counter: 12%; ALDH1A1 inh: -8%; Lamin A splicing: -10%; HPGD block: -15%; IMPase Li cell: -14%[38.3 µM]

How did Cc1ccc(C(=O)C(C)Oc2cccc(NC(=O)c3ccco3)c2)cc1 (stereo not drawn) do in these assays?
Luc counter: 0%; ALDH1A1 inh: -7%; Lamin A splicing: inconclusive; HPGD block: -15%; IMPase Li cell: 13%

What do the screens show for `CCn1cc(CCC(=O)O)c(C)n1`?
Luc counter: 0%; ALDH1A1 inh: 6%; Lamin A splicing: 14%[46 µM]; IMPase Li cell: 3%

What do the screens show for `O=C(CN(Cc1ccco1)C(=O)c1ccc(Cl)cc1)Nc1ccc(Cl)c(Cl)c1`?
Luc counter: -1%; ALDH1A1 inh: inconclusive; Lamin A splicing: inconclusive; HPGD block: -10%; IMPase Li cell: 18%

What do the screens show for `C=CCNC(=O)c1ccc(-c2nc(-c3ccc(Cl)c(Cl)c3)cs2)cc1`?
Luc counter: 3%; ALDH1A1 inh: 0%; Lamin A splicing: inconclusive; HPGD block: -23%; IMPase Li cell: 7%[38.3 µM]
